Source: PubChem BioAssay (EPA / NIEHS)
Inconclusive results are not listed. The source made the active and inactive calls. Rule for the calls: active = hit-call score of the fitted dose curve at least 0.9, where 1 is the maximum; inconclusive = response in the unintended direction; inactive = score below 0.9.

Read-out: ABC Transporter (ABCB11), ABCB11 (gene 8647)
Test: CLD_ABCB11_48hr: CellzDirect (CLD) Gene Expression Assay for ABC Transporter (ABCB11) at 48 hours (AID 2283697)
Protocol: CLD_48hr is a cell-based, multiplexed-readout assay that uses hepatocyte, a human liver primary cell, with measurements taken at 48 hours after chemical dosing in a 96-well plate.CLD_ABCB11_48hr is one of 16 assay component(s) measured or calculated from the CLD_48hr assay. It is designed to make measurements of mRNA induction, a form of inducible reporter, as detected with chemiluminescence signals by Quantitative Nuclease Protection Assay (qNPA) technology.Data from the assay component CLD_ABCB11_48hr was analyzed at the endpoint, CLD_ABCB11_48hr, in the positive analysis fitting direction relative to DMSO as the negative control and baseline of activity. Using a type of inducible reporter, gain-of-signal activity can be used to understand changes in the reporter gene as they relate to the gene ABCB11. Furthermore, this assay endpoint can be referred to as a primary readout. To generalize the intended target to other relatable targets, this assay endpoint is annotated to the transporter intended target family, where subfamily is ABC transporter.
Human hepatocyte cultures were treated daily for two consecutive days with fresh dosing solutions containing appropriate concentrations of the 320 ToxCast chemicals (chemical identities were blinded to CellzDirect and other ToxCast collaborators), vehicle control (0.2% DMSO), and positive control inducers as summarized in Table 1. Due to the large number of treatment groups and chemicals examined, the ToxCast chemicals were divided into two groups (spanning two independent cultures of hepatocytes from separate donor preparations (Hu778: ToxCast plates 1 and 2; Hu776: ToxCast plates 3 and 4). Each preparation of human hepatocyte cultures was treated with respective vehicle control, medium only control, set of six positive controls/reference chemicals for the five hepatic receptor pathways, and a subset of eight of the ToxCast chemicals (indoxacarb, pyrithiobac-sodium, norflurazon, cyhalofop-butyl, methomyl, thiram, acetochlor, and propiconazole). These replicate data, coupled with internal replicates designed within the blinded ToxCast chemical library, provided additional data to evaluate interindividual differences between hepatocyte preparations and their potential impact on chemical profiles.Cell morphology and integrity were evaluated using phase-contrast microscopy as an indicator of hepatocyte cell health (Tyson & Green, 1987). Cultures for each treatment group (i.e., media, vehicle [0.2% DMSO], positive control inducers [multiple concentrations], and the ToxCast chemicals [multiple concentrations]) were observed and cell morphology was assessed relative to vehicle control cultures at each harvest time point (0, 6, 24, or 48 h). […] Images were evaluated at the conclusion of the study to assess changes in cell integrity and account for the effects of chemical exposure on uncharacteristic changes in concentration-dependent gene expression profiles. The results from these determinations of apparent cytotoxicity were annotated (yes/no) alongside the corresponding qNPA data for reference.At the conclusion of each treatment period, hepatocyte cultures (96-well) were washed with 1 volume of HBSS, lysed by addition of 25 ul ArrayPlate lysis buffer (HTG, Tucson, AZ), and 70 ul/well of Denaturation Oil, denatured by incubation at 95C for 10 min, and frozen at approximately -70C until analysis by nuclease protection assay (qNPA) (Roberts et al., 2007). For qNPA analysis, cell lysates were thawed at 50C for approximately 30 min, qNPA probes were added, and samples were incubated at 95C for 10 min to begin the detection process by denaturing the target RNA, dissociating the duplexes and secondary structure hybridization. At the conclusion of the hybridization period, S1 nuclease reagent was added to each sample to digest all nonprotected nucleotides at 50C for 60-90 min. […]

Structure (SMILES) | outcome | AC50
Clc1ccccc1-c1nnc(-c2ccccc2Cl)nn1 | inactive | 
CNC(=O)/C=C(\C)OP(=O)(OC)OC | inactive | 
CCOc1nc(NC)nc(NC(=O)NS(=O)(=O)c2ccccc2C(=O)OC)n1 | inactive | 
O=C(NC(=O)c1c(F)cccc1F)Nc1ccc(OC(F)(F)C(F)OC(F)(F)F)c(Cl)c1 (centres undefined) | inactive | 
CCc1ccc(C(=O)NN(C(=O)c2cc(C)cc(C)c2)C(C)(C)C)cc1 | inactive | 
Oc1ccc(Cl)cc1Cc1ccccc1 | inactive | 
COP(=S)(OC)Oc1ccc([N+](=O)[O-])cc1 | inactive | 
N#Cc1c(Cl)c(Cl)c(Cl)c(C#N)c1Cl | inactive | 
COC(=O)c1ccccc1S(=O)(=O)NC(=O)N(C)c1nc(C)nc(OC)n1 | inactive | 
COc1cc(OC)nc(NC(=O)NS(=O)(=O)c2cc(NC=O)ccc2C(=O)N(C)C)n1 | inactive | 
CC[C@H](C)[C@H]1O[C@]2(C=C[C@@H]1C)C[C@@H]1C[C@@H](C/C=C(\C)[C@@H](O[C@H]3C[C@H](OC)[C@@H](O[C@H]4C[C@H](OC)[C@@H](O)[C@H](C)O4)[C@H](C)O3)[C@@H](C)/C=C/C=C3\CO[C@@H]4[C@H](O)C(C)=C[C@@H](C(=O)O1)[C@]34O)O2 (tested in a mixture with another compound) |  | 0.206 µM (active)
CCS(=O)(=O)c1cccnc1S(=O)(=O)NC(=O)Nc1nc(OC)cc(OC)n1 | inactive | 
Cc1cc(C)nc(NC(=O)NS(=O)(=O)c2ccccc2C(=O)OC2COC2)n1 | inactive | 
COP(=O)(OC)OC=C(Cl)Cl | inactive | 
Oc1cc(Cl)ccc1Oc1ccc(Cl)cc1Cl | inactive | 
O=C(Nc1ccccc1)Nc1cnns1 | inactive | 
CCCN(CCC)c1c([N+](=O)[O-])cc(C(F)(F)F)cc1[N+](=O)[O-] | inactive | 
O=C1c2ccccc2C(=O)N1SC(Cl)(Cl)Cl | inactive | 
CCOCN(C(=O)CCl)c1c(C)cccc1CC | inactive | 
